Source: PubChem BioAssay (National Center for Advancing Translational Sciences (NCATS))
Luc counter: Counterscreen for Luciferase (Kinase-Glo TM) Inhibition; Luciferin 4-monooxygenase (Photuris pensylvanica), Q27757; Kinase-Glo luciferase, ATP luminescence, 8 min; Potency, µM (top dose mostly 38.3 µM), inactives show top-dose activity change, negative = inhibition, most hits filed as inhibitors; 200,000 compounds, 0.28% hits; also: % is scaled to controls: 0 for no effect and ±100 for the full control effect; nearly all actives have a fitted effect of over 60% in size
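Luminescence was the read-out, taken after 8-minute incubation at ambient temperature. Luciferase turned over luciferin with 10 uM ATP in imidazole pH 7.2 buffer containing KCl, MgCl2, Tween 20 and BSA.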
ELG1 genotoxic: qHTS screen for small molecules that induce genotoxicity in human embryonic kidney (HEK293T) cells expressing luciferase-tagged ELG1; 330,000 compounds, 1.3% hits; Potency, µM (highest dose often 46 µM), inactives show at the highest dose activity change, positive = activation, hits mostly activators; HEK293T ELG1-luciferase reporter, luminescence, 16 h; also: % of control where 0% means no effect; nearly all actives have a fitted effect of over 60% in size
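16 hr compound incubation (37 °C, 5% CO2) of HEK293T cells carrying luciferase-tagged ELG1; luciferase then measured by ONE-Glo luminescence after 30 min at RT.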
FLuc counter: qHTS profiling assay for firefly luciferase inhibitor/activator using purifed enzyme and Km concentrations of substrates (counterscreen for miR-21 project); AID 588342, 2011; Potency, µM (top dose mostly 57.5 µM), without a hit: top-dose activity change, negative = inhibition, usual class: inhibitors; 360,000 compounds, 6.9% hits; purified FLuc, Km substrates, luminescence inhibition;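 also: plate controls were vehicle for no effect and reference inhibitor for full effect; nearly all actives have a fitted effect of over 55% in size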
Target sequence (P08659 whole entry, looked up): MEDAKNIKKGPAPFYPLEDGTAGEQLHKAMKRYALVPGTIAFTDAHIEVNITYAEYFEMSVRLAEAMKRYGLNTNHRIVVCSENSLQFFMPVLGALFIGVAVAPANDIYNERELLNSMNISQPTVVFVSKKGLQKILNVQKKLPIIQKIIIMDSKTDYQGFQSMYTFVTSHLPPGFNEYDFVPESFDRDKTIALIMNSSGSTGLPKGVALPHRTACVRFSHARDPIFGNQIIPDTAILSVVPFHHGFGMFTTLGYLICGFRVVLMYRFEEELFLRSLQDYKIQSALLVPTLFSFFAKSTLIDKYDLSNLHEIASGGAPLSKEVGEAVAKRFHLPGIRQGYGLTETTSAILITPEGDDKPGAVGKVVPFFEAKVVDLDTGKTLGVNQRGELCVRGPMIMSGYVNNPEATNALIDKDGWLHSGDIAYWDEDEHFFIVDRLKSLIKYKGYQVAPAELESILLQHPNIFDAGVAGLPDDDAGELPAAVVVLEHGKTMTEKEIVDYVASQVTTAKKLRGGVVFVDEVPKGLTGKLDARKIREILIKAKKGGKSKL
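Purified P. pyralis luciferase (10nM final) with 10uM D-luciferin and 10uM ATP (Km levels) in 50mM Tris acetate pH 7.5, 10mM Mg acetate, 0.01% Tween-20, 0.05% BSA; qHTS 6-point titration, ~60 µM downward; luminescence read.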
SMN2 splice up: qHTS Assay for Enhancers of SMN2 Splice Variant Expression; AID 1458, 2008; HEK293 SMN2-luciferase splicing reporter, luminescence, 30-36 h; 210,000 compounds, 2.8% hits; Potency, µM (doses to about 46.1 µM), inactives show at the top dose activity change, positive = activation, hits mostly activators; also: % of control where 0% means no effect; nearly all actives have a fitted effect of over 55% in size
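HEK293 cells carry an SMN2 minigene-luciferase reporter in which exon 7 inclusion puts luciferase in frame. Cells were seeded at 2000 cells/well, attached for 10-12 hours, then exposed to compounds for 30-36 hours at 37C before ONE-Glo luminescence.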
NPC1 prom act: qHTS Assay for NPC1 Promoter Activators; Huh7 NPC1 promoter luciferase reporter, 24 h; Potency, µM (top dose mostly 9.22 µM), inactives show at the top dose activation, actives largely listed as activators; 320,000 compounds, 2.4% hits; also: % of control where 0% means no effect; nearly all actives have a fitted effect of over 60% in size
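In 1536-well qHTS, Huh7 cells harboring an NPC1 promoter–luciferase construct received compound for 24 h; activation was quantified by luminescence following luciferase reagent addition.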
Rab9 promoter act: qHTS Assay for Rab9 Promoter Activators | Huh7 Rab9 promoter-luciferase reporter, luminescence, 24 h | Potency, µM (doses to about 9.22 µM), for the others: at the top dose activation, negative = inhibition, most hits filed as activators | 320,000 compounds, 2.8% hits; also: % of control where 0% means no effect; nearly all actives have a fitted effect of over 60% in size
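Rab9 promoter-driven luciferase in stably transfected Huh7 cells; 1500 cells/well rested 2 h, exposed to compound in DMSO for 24 h at 37 °C, 5% CO2. Luminescence read 10 min after adding luciferase reagent at ambient temperature.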
Active calls of the source: *; ? = inconclusive; / = not tested or not shown; [ ] = remark or other dose. Only some compounds are listed: those with a hit (about 7.3% of all), similar ones and a draw of the others. Calls follow the shape of the dose curve; as a rule, active = well fitted curve in the direction sought with a large enough effect; inconclusive = small, poorly fitted or top-dose-only effect, or another doubt; inactive = no such curve, though single readings can be large; an effect the other way counts as inactive or inconclusive. Potency is read from the fitted curve at half-maximal effect.

SMILES	Luc counter	ELG1 genotoxic	FLuc counter	SMN2 splice up	NPC1 prom act	Rab9 promoter act
C=N[C@H](C(=O)N[C@@H]1C(=O)N2[C@@H]1SC(C)(C)[C@@H]2C(=O)O)c1ccccc1	1%[17.1 µM]	/	/	-8%[20.6 µM]	/	/
Cc1ccc(-n2nc3cc(C)c(N)cc3n2)cc1	-9%	?	0.27µM*	1.4µM*	4µM*	1.1µM*
COc1ccccc1CNC(=O)CCCn1c(=O)c2ccccc2n(Cc2ccccc2C#N)c1=O	/	/	-5%	-8%	/	/
COCCc1nc2ccc(C(=O)N(C)Cc3cccc(-n4cccn4)c3)cc2o1	/	?	21µM*	/	2.8µM*	2.8µM*
COc1ccc(-c2cn3ccccc3n2)cc1	/	1.3µM*	0.76µM*	/	0.56µM*	0.4µM*
CCc1nc2nc(C)cc(Nc3ccc(Br)cc3F)n2n1	/	/	1%	16%	/	/
COc1ccc2oc(C(=O)Nc3ccc(N4CCOCC4)cc3)c(C)c2c1	/	-21%	6.7µM*	/	0%	2%
Cc1cccc(CCNC(=O)c2ccc3c(c2)nc2n3CCCCC2)c1	/	/	4.8µM*	/	/	/
O=C(/C=C/c1c(F)cccc1Cl)Nc1cccnc1	/	2.3µM*	3.8µM*	/	1.6µM*	4µM*
CC(c1ccccc1)c1nnc(NC(=O)Nc2ccccc2F)s1 (stereo unspecified)	/	4%	?	/	?	7%
O=C(Nc1cn(-c2ccccc2)nc1-c1cccs1)c1ccco1	14%	0%	17µM*	2%	13%	-7%
CCn1c(=O)cc(SCC(=O)N2CCOCC2)c2ccccc21	2%	?	1%	14µM*	-1%	-9%
N#C/C(=C/c1ccc([N+](=O)[O-])cc1)C(=O)Nc1ccccc1O	-5%	17%	?	-3%	0%	-2%
COc1ccc2nc(SCC(=O)/C(C#N)=C(\C)N)[nH]c2c1	/	?	8.5µM*	/	1.1µM*	0.63µM*
CCOC(=O)c1cccc(NC(=O)N2CC(CC)Sc3ccccc32)c1 (stereo unspecified)	/	/	0%	/	/	/
O=C(NCCc1ccccc1)c1oc2ccccc2c1COc1ccccc1	-1%	-1%	?	-16%	-1%	-2%
COc1cccc(OC)c1NC(=O)c1nc2c(nnn2Cc2ccccc2Cl)c(=O)[nH]1	8%	10%	?	-40%	-1%	-1%
Fc1ccc(-c2nnc(-c3ccc(F)cc3)o2)cc1	/	?	4.3µM*	/	2.8µM*	?
COc1ccc(OCc2cc(C(=O)N3CCCC(O)C3)no2)c2ccccc12 (stereo unspecified)	/	?	12µM*	/	?	?
Nc1ccccc1SC1CC(=O)N(c2ccc3c(c2)OCCO3)C1=O (stereo unspecified)	/	7%	?	/	?	2.2µM*
O=C(CSc1nc(-c2ccccc2)nc2ccccc12)Nc1cccc(C(=O)O)c1	2%	3%	19µM*	8%	-4%	2%
Cc1cccc(/C=N/NC(=O)c2ccc3c(c2)OCCO3)c1O	/	0.13µM*	0.38µM*	/	0.89µM*	0.5µM*
N#C/C(=C(/O)c1ccco1)c1nc2ccccc2[nH]1	1%	2%	19µM*	-34%	16%	?
CCC(=O)Nc1sc(C(=O)Nc2ccccc2OC)c(C)c1C(=O)OC	1%	3%	-10%	12%	18%	-3%
CCOc1cc2sc(N3CCC(C(=O)Nc4cc(C)cc(C)c4)CC3)nc2cc1Br	/	/	-1%	/	/	/
SMILES	Luc counter	ELG1 genotoxic	FLuc counter	SMN2 splice up	NPC1 prom act	Rab9 promoter act
O=C(CCNc1ccc(F)c(Cl)c1)c1ccco1	-1%	-2%	-3%	-2%	-4%	0%
NCCO	/	/	/	-2%	/	/
Cc1ccc(C2N3CC4(C)CN2CC(c2ccccc2)(C3)C4=O)cc1 (stereo unspecified)	/	/	5%	5%	/	/
O=C(NC(=S)Nc1ccc(CN2CCOCC2)cc1)c1cc2ccccc2o1	1%	15%	-2%	7%	6%	19%
Cc1ccccc1NC(=O)NCCc1nc2ccccc2[nH]1	2%	1%	-2%	?	-5%	4%
Cc1ccc(NC(=O)CCOc2ccccc2)cc1	/	?	13µM*	/	?	3.5µM*
Cc1ccc(COC(=O)c2ccc3ccccc3n2)cc1	/	2%	15µM*	/	0%	4%
Cc1ccc(NC(=O)c2cccc(NC(=O)/C=C/c3ccco3)c2)cc1C	-1%	0%	1.9µM*	18µM*	?	3.2µM*
CCOc1ccccc1/C=C/c1onc(C)c1S(=O)(=O)N1CCC(C(=O)N2CCCCC2)CC1	/	/	2%	/	/	/
CCOC(=O)c1cc(C)n(CC2CCC(C(=O)Nc3ccc(C)cc3)CC2)c1C (stereo unspecified)	/	/	-3%	/	/	/
CCC(C(=O)Nc1cc(-c2cn3cccnc3n2)ccc1C)c1ccccc1 (stereo unspecified)	/	/	0%	/	/	/
CCCn1cccc(C(=O)Nc2ccc(OC)cc2)c1=O	/	3%	?	/	?	?
CCOC1=C/C(=C/c2c(N)n3nc(-c4ccccc4)sc3nc2=O)C=CC1=O	0%	-1%	?	0%	-4%	-3%
O=C(Cc1ccccc1)Nc1ccc(SC(F)F)cc1	-2%	12%	17µM*	11µM*	4µM*	3.2µM*
COc1ccc(NC(=O)COC(=O)COc2cccc3c2OC(C)(C)C3)cc1	/	-3%	4%	/	1%	-3%
C=C(C)CNC(=O)CCc1nnc(C2(c3ccc(Cl)cc3)CCC2)o1	2%	12%	?	/	11%	?
Cc1ccc(/C=C2\SC(N3CCCC3)=NC2=O)cc1	0%	14%	?	-12%	12%	17%
COc1ccccc1/C=N/Nc1cc(C)nc2ccc(C)cc12	/	7%	-12%	/	16%	11%
CCN1CCc2c(sc(NC(=S)NC(=O)c3ccccc3)c2C#N)C1	-1%	3%	-9%	-1%	-2%	3%
Cc1ccccc1C(=O)OCc1cc(=O)n2nc(C3CCCCC3)sc2n1	/	/	-15%	/	/	/
C=CCSc1nsc(NC(=O)Nc2ccc(F)cc2)n1	/	-3%	24µM*	/	-15%	-27%
CC(=O)Oc1cccc(C(=O)Nc2ccc3c(c2)C(=O)N(CC2CCCO2)C3=O)c1 (stereo unspecified)	/	3%	?	/	22%	3%
Cn1cccc1C(=O)NCc1ccc(Cl)cc1	/	0%	0%	/	10%	3%
O=C(c1cccc(F)c1)N1CCc2ccccc2C1	5%	12%	?	?	2%	18%
CCOC(=O)c1ccc(N=c2scc(C)n2CC)cc1	2%	?	11µM*	25µM*	?	2µM*
O=C1c2ccccc2C(=O)N1Cc1cc(-c2ccccc2)no1	4%	-1%	-12%	-77%	0%	-7%
